For part of these data: Entries with a potency or affinity are not part of this list.
Assays:
Design in all cases: scale not given: direction of the effect not stated beside the values
[1] = target: Protein translocase subunit SecA (Escherichia coli (strain K12)) (UniProt P10408); experiment: Assay to Identify E. coli SecA ATPase Inhibitors; type: functional; details: 30 µM
[2] = target: T1, Ubiquitin-activating enzyme e1, putative (Leishmania donovani (strain BPK282A1)) (UniProt E9BSI1); experiment: Leishmania donovani Ubiquitin Activating Enzyme (LdE1); type: functional; details: 30 µM
T1 sequence (whole entry): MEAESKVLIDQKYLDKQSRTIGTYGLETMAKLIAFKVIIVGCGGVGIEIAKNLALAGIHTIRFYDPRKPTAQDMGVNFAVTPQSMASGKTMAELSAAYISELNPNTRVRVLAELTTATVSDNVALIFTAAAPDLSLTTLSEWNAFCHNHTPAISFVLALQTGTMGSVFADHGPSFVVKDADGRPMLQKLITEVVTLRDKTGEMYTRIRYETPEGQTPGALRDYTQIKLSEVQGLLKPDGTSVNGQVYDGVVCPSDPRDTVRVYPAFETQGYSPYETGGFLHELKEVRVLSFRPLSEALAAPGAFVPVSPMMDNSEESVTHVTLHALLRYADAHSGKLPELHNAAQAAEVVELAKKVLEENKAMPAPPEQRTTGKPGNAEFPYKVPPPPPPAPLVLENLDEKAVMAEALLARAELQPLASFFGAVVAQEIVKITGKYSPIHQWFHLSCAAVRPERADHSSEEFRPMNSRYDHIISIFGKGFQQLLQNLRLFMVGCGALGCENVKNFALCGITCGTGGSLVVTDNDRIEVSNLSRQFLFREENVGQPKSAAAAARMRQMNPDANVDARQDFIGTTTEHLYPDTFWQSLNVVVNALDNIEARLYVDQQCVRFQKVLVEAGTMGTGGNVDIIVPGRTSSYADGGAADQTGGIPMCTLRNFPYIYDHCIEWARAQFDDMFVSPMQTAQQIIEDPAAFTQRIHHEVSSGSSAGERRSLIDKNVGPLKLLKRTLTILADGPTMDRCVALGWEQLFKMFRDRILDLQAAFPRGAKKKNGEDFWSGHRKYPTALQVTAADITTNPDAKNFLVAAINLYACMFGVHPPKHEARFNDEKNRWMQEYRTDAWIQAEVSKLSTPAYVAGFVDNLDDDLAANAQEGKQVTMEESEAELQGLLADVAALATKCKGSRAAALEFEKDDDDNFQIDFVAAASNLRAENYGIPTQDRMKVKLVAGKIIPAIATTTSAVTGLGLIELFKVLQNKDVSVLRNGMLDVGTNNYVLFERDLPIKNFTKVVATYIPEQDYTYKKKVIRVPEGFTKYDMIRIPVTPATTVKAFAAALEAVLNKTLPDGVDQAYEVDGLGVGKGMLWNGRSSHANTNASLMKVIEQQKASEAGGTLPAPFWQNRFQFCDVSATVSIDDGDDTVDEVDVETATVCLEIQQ

[3] = target: T2, Aspartate--tRNA(Asp/Asn) ligase (Mycobacterium tuberculosis (strain ATCC 25618 / H37Rv)) (UniProt P9WFW3); experiment: Assay for Asp RNA synthetase-1 from Mycobacterium tuberculosis; type: functional; details: 30 µM; further: in the data most compounds retested in dose-response had high values
T2 sequence (whole entry): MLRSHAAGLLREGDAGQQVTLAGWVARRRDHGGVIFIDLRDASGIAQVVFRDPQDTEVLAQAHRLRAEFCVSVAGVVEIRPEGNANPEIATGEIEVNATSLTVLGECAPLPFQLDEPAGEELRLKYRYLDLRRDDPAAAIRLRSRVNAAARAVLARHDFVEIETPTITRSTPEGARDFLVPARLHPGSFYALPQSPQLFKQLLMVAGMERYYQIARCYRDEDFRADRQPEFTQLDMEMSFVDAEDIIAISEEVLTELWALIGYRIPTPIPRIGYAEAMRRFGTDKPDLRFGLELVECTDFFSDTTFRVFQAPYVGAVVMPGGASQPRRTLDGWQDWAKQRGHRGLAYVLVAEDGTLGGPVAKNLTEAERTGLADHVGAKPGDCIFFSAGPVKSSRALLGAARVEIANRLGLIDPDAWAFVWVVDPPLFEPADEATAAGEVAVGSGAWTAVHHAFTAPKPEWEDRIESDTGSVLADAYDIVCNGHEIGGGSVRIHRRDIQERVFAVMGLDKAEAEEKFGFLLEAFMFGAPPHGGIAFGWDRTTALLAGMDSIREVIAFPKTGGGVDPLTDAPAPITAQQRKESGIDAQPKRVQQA

[4] = target: AMP-activated protein kinase, AMPK (Homo sapiens) (UniProt P54646+O43741+P54619+Q9UGJ0+Q9Y478+Q13131+Q9UGI9); experiment: AMP-dependent Kinase enzyme assay. An in vitro enzyme assay that detects ADP turnover that is directly proportional to AMPK activity. This uses naive AMPK that is activated during the assay with MK-8722; type: functional; details: 30 µM
[5] = target: Sialic acid-binding Ig-like lectin 9 (Homo sapiens) (UniProt Q9Y336); experiment: Hs-Siglec9 ALPHAscreen SOP 20170721; details: 10 µM
Sialic acid-binding Ig-like lectin 9 (Homo sapiens), sequence (Q9Y336 whole entry): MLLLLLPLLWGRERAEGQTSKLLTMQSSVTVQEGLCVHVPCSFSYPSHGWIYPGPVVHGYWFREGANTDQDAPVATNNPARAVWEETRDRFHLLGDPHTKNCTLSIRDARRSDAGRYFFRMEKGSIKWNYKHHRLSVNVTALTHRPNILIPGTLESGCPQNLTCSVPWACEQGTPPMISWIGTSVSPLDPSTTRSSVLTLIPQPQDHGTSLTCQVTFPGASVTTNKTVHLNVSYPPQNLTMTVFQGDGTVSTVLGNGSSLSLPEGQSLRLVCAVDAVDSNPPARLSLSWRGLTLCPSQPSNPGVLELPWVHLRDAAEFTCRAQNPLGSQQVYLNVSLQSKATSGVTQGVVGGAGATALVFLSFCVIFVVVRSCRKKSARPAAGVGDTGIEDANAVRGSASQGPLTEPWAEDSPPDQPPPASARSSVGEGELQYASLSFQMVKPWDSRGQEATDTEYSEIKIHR

[6] = tested on: Trypanosoma cruzi; experiment: Trypanosoma cruzi phosphomannomutase and mannose-1-phosphate guanylyltransferase assay; type: functional; details: 10 µM
[7] = target: T3, Arginase-2, mitochondrial (Homo sapiens) (UniProt P78540); experiment: in vitro enzyme assay to detect the production of urea directly proportional to the activity of Arginase II; type: functional; details: 33.3 µM; further: in the data most compounds retested in dose-response had high values
T3 sequence (whole entry): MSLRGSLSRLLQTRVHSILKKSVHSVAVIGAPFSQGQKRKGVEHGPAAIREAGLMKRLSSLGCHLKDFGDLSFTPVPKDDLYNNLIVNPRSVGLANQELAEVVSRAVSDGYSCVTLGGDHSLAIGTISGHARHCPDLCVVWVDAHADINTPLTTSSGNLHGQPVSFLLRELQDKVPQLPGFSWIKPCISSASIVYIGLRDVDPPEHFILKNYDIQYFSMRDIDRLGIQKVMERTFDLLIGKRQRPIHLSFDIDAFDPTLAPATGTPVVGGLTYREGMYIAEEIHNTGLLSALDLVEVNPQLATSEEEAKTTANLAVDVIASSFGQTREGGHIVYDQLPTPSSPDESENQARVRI

[8] = target: T4, Proteasome subunit beta (Trypanosoma cruzi) (UniProt O96673); experiment: Trypanosoma cruzi proteasome chymotrypsin-like activity (TcProtChymo) assay.; further: in the data most compounds retested in dose-response had high values; type: functional; details: 9.37 µM
T4 sequence (whole entry): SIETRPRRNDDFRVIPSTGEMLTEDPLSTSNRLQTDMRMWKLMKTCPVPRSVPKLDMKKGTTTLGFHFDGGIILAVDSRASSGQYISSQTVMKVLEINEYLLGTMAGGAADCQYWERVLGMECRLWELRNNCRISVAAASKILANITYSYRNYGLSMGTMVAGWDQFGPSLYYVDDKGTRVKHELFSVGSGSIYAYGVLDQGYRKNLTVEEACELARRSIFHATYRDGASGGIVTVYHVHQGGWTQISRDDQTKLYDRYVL

[9] = species: Homo sapiens; experiment: To identify inhibition of the IFN signalling (Jak-Stat) pathway via expression of an eGFP reporter gene under the control of an IFN-stimulated response element (ISRE) containing MxA promoter.; type: functional; details: 30 µM
[10] = target: Shiga toxin 2 (Escherichia coli O157:H7) (UniProt P09385+P09386); experiment: E. coli 0.157:H7 Shiga Toxin SOP - stx2 screening assay; type: functional; details: 30 µM
[11] = target: T5, Tyrosyl-tRNA synthetase, putative (Trypanosoma cruzi (strain CL Brener)) (UniProt Q4DSP6); experiment: Trypanosoma cruzi tyrosyl tRNA synthetase (TcYRS) _High Tyrosine SOP; type: functional; details: 30 µM; further: in the data most compounds retested in dose-response had high values
T5 sequence (whole entry): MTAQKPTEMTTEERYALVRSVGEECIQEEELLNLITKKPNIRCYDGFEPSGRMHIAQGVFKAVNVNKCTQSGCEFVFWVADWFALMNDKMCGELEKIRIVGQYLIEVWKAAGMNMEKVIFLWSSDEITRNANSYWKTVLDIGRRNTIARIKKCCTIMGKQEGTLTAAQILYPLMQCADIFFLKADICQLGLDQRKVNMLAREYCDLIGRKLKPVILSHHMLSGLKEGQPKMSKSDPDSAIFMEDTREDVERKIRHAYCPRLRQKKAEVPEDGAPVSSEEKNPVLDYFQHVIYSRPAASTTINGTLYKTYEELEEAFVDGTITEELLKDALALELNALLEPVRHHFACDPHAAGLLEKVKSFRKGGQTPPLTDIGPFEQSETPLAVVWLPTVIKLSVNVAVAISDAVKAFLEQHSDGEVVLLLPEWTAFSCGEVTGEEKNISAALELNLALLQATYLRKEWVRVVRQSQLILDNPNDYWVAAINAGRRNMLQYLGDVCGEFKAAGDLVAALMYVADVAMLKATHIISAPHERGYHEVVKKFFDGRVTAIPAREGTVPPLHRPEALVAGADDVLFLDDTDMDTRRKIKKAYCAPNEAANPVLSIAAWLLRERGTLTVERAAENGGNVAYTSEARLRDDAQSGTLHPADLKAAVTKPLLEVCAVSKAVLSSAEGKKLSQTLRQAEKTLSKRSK

[12] = target: T5, Tyrosyl-tRNA synthetase, putative (Trypanosoma cruzi (strain CL Brener)); experiment: Trypanosoma cruzi tyrosyl tRNA synthetase (TcYRS) SOP; type: functional; details: 30 µM
[13] = target: Chromo domain-containing protein 1 (Saccharomyces cerevisiae (strain ATCC 204508 / S288c) (Baker's yeast)) (UniProt P32657); experiment: ScCHD-1 Enzyme Inhibition Assay; type: functional; details: 30 µM; further: in the data most compounds retested in dose-response had high values
Chromo domain-containing protein 1 (Saccharomyces cerevisiae (strain ATCC 204508 / S288c) (Baker's yeast)), sequence (P32657 whole entry, the tested form may be a part): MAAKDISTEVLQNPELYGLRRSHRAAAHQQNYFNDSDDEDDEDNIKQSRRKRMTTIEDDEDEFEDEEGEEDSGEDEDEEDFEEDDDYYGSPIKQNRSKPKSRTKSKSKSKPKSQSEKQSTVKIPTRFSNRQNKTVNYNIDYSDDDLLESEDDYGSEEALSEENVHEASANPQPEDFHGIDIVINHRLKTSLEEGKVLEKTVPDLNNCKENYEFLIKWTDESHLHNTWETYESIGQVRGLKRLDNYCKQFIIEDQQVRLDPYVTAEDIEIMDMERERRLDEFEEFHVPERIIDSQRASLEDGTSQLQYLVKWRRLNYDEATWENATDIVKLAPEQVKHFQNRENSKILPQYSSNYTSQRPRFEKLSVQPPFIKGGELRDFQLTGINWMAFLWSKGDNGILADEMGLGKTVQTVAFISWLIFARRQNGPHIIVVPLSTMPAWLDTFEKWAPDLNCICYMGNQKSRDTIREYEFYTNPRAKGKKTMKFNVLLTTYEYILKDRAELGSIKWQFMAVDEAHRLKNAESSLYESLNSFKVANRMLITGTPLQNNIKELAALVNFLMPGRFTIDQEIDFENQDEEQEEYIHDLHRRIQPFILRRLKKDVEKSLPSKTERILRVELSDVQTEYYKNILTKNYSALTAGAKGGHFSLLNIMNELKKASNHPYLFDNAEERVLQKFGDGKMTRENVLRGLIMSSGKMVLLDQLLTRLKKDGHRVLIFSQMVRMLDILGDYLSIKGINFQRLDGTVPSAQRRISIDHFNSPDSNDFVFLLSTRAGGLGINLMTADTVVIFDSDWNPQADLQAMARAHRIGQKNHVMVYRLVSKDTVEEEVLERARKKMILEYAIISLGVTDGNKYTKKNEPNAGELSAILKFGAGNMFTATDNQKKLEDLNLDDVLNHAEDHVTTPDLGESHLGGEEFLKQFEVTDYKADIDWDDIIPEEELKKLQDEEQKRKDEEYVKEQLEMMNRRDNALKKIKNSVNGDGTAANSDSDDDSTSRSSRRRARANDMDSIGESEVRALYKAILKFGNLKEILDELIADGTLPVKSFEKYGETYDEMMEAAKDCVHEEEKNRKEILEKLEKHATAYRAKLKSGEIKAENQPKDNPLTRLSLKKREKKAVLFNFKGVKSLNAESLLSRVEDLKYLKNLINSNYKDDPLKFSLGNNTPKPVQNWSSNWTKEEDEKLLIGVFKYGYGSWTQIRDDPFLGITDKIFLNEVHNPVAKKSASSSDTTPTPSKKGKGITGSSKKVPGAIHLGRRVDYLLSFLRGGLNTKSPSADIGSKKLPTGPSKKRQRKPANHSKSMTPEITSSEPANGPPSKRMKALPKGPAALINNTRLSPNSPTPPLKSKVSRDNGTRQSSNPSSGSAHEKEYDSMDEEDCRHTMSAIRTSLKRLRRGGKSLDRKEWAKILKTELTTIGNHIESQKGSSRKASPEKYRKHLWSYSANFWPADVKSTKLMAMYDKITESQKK

Protein translocase subunit SecA (Escherichia coli (strain K12)), sequence (P10408 whole entry): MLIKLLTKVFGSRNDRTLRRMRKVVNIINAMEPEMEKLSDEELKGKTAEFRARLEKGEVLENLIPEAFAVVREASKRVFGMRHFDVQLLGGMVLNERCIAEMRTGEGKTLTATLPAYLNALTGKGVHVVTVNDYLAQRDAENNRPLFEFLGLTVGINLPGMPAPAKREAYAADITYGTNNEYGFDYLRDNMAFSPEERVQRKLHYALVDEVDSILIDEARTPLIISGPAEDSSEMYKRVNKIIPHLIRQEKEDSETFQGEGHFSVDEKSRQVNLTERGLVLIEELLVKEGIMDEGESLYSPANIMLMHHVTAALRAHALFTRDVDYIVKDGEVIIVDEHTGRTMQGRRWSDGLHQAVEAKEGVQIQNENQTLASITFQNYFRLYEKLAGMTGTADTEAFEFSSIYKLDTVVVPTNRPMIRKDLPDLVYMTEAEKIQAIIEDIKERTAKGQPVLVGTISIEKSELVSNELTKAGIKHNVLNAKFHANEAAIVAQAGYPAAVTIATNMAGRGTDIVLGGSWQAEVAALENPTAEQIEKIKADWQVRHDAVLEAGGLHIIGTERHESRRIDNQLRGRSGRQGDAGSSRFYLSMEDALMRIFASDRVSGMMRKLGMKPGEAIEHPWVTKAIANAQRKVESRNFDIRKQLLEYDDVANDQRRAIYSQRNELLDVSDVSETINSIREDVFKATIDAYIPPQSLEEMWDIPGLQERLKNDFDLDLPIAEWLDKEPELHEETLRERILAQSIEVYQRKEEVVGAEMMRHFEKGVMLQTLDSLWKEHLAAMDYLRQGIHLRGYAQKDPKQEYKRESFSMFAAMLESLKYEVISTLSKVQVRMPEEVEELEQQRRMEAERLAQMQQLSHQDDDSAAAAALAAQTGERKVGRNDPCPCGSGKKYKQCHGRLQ

| Structure (SMILES) | Percent Effect [1] | Percent Effect [2] | Percent Effect [3] | Percent Effect [4] | Percent Effect [5] | Percent Effect [6] | Percent Effect [7] | Percent Effect [8] | Percent Effect [9] | Percent Effect [10] | Percent Effect [11] | Percent Effect [12] | Percent Effect [13] |
| --- | --- | --- | --- | --- | --- | --- | --- | --- | --- | --- | --- | --- | --- |
| CCN1C[C@H]2C[C@H](C(=O)NCc3cccnc3)[C@@H](C1)O2 | -1.53% | 0% | 4.45% | -69.3% | 5.53% | 1.07% | 2.23% | 11.1% | -10.6% | 2.21% | 3.24% | 10.3% | 2% |
| CC(c1ccc(F)cc1)N1CCN(Cc2ccc(C#N)cc2)CC1 (configuration not stated) | -5.23% | 13.5% | -0.88% | -5.75% | 2.94% | -4.81% | -0.401% | 7.57% | 18.8% | 24.7% | 4.43% | 13.6% | -5.01% |
| CN1CCC2(COCc3cnc(N4CCOCC4)nc32)C1 (configuration not stated) | -1.86% | -1.33% | -1.51% | 5.52% | 4.35% | -1.18% | -0.528% | 5.36% | -2.62% | -6.09% | 0% | -5.13% | -1.41% |
| COc1c(Br)cc(Br)cc1CNC(C)Cn1cccn1 (configuration not stated) | -4.9% | 23.4% | 2.09% | 5.26% | -2.65% | -10.9% | -3.56% | 1.01% | 35.9% | 15.4% | 4.85% | 9.76% | -8.37% |
| c1csc(CN2CC[C@H]3C[C@H](c4ccncn4)O[C@@H]3C2)c1 | 2.89% | 13% | 2.7% | 9.99% | -6.78% | -7.99% | 5.81% | 19.7% | 13.8% | -7.55% | 2.12% | 6.41% | -8.13% |
| c1ccc(O[C@H]2CC[C@H]3[C@H]2OCCN3Cc2nccs2)nc1 | -1.17% | -5.2% | 5.47% | -3.9% | 10.1% | 7.57% | -41.4% | 13.6% | 21% | -14.7% | 3.23% | 8.64% | -5.68% |
| O[C@@]1(c2ccccn2)CC[C@H]2CN(Cc3cccc(Cl)c3Cl)C[C@H]21 | -3.54% | 1.35% | -0.73% | 14.3% | -0.828% | -3.95% | -1.62% | -0.468% | 25.8% | 23.9% | 2.15% | 6.49% | -8.09% |
| CN1CCCC(Cc2cncc(Br)c2)CC1 (configuration not stated) | -3.64% | 1.35% | -6.03% | 13.7% | -1.84% | 5.73% | 0.232% | 9.05% | -10.1% | -7.14% | 20.4% | 22.1% | -20.8% |
| CC(C)=CCN1C(=O)[C@H]2CC[C@@H]1CN(Cc1cccnc1N)C2 | 5.73% | 4.17% | 4.65% | 1.92% | 2% | -5.34% | 3.53% | 23.7% | 7.39% | -25.3% | 7.37% | 2.56% | 2.83% |

— ChEMBL document CHEMBL3988442, “University of Dundee, Small-Polar-MMV Screening Library” (2021)
